Reference: ChEMBL document CHEMBL3988442, “University of Dundee, Small-Polar-MMV Screening Library” (2021)
Out of some 48,000 compounds screened, about 13,000 (27%) showed an effect of 50% or more. The list shows a part of the results.

tested on: Wolbachia pipientis; experiment: Anti-Wolbachia Cell-Based Screen; type: functional; set-up: scale not given: in the data most compounds retested in dose-response had high values; conditions: 5 µM

SMILES | Percent Effect [%]
Cc1ncc(CN2CCCC2)c2cc(C(=O)c3ccc(Br)cc3)oc12.Cl | 139.8
CCCN1CCC(NN2CCN(C)CC2)CC1 | 6.891
CC(=O)N1CCCN(C(=O)NCCCNS(C)(=O)=O)CC1 | -1.689
COc1ccccc1C(NC(=O)C1CCC1)c1noc(C)n1 (stereo not given) | -10.07
CCCC1(NC(=O)C(c2ccccc2C)N(C)C)CC1 (stereo not given) | 5.158
COc1ccc2c(C)c(C(=O)NCC3CN(S(C)(=O)=O)CCO3)oc2c1 (stereo not given) | -45.67
COc1nc2ccn(CCNc3cc(C)ccn3)c(=O)c2cc1C#N | -7.591
COc1cccc(CN(C(=O)NC2CC2)C2CCC(O)CC2)c1 (stereo not given) | 4.411
Cn1c(N)nnc1SCc1c(F)cccc1Br | -12.74
CCCc1nc(CNc2nc(C)nc3oc(C)nc23)cs1 | -12.23
CCC(C)(NCc1ncc(C(C)C)o1)c1nccs1 (stereo not given) | -9.094
Cc1ccc(NC2CCN(C(=O)c3c(C)noc3C)CC2)nn1 | 4.919
CC(C)C(=O)Nc1ccc(Oc2ccc3c(c2)OCO3)nc1 | 107.3
CN(C)C(=O)COC1COC2(CCN(c3cccc(F)c3)CC2)C1.O=C(O)C(F)(F)F (stereo not given) | -1.854
c1ccc2oc(CN3CCOC(Cn4cccn4)C3)nc2c1 (stereo not given) | 90.04
O=C(NCc1ccccn1)N1CC=C(c2ccccc2)CC1 | 32.63
CN1CCCC[C@@H]2[C@H]1[C@@H](c1ccccc1)CCN2C(=O)c1ccccn1 | 98.54
O=C(CCN1CCCCC1)N1CCC(Cc2ccc(CO)cc2)C1 (stereo not given) | -4.228
CN(Cc1ccccn1)C(=O)c1nn(C)c2c1CCN(CC1CC1)C2.O=C(O)C(F)(F)F.O=C(O)C(F)(F)F.O=C(O)C(F)(F)F | -10.9
COCc1csc(NC(=O)N2CCC(Cc3cnn(C)c3)C2)n1 (stereo not given) | 102.3
COCCNC(=O)[C@@H](C)[C@@H]1CCc2c(C)cc(OCC(=O)O)c(C)c2C1 | -3.996
Cc1nc2ccccn2c1CN1C[C@@H](CN2CCOCC2)[C@@H](CO)C1 | -3.894
c1cn(-c2ccc(CN3CCCC3)cc2)c(-c2cc3n(n2)CCNC3)n1 | 4.696
CS(=O)(=O)CCC(=O)NC(c1ccc(F)cc1)C(F)(F)F (stereo not given) | -10.12
CC(C)c1cc(CNC(=O)NCc2cccc(N3CC=CC3)c2)on1 | 1.94

SMILES | Percent Effect [%]
Cl.Nc1ncc(-c2csc(NC(=O)C[C@H]3COCCN3)n2)cn1 | 103.3
Cc1cc(CN2CCOC(CN(C)c3cccnn3)C2)no1 (stereo not given) | -1.412
CCc1nc(CCNc2ncccc2S(N)(=O)=O)sc1C | -14.32
CC(C)(CN)NS(=O)(=O)c1c(F)cccc1F.Cl | -5.219
Cc1nc(N2CCN3CCCCC3C2)nc2cc(S(C)(=O)=O)ccc12 (stereo not given) | -5.317
Cc1ccc(C2NC(=O)c3cc(C(C)C)sc3N2)cc1 (stereo not given) | 93.7
O=C1CCC2(CCN(CCSc3ccccc3)CC2)CN1CCCO | -17.17
COc1ccc(Nc2nc3c(C)nn(C)c3c(=O)n2C)c(OC)c1 | -1.628
O=C(CNC(=O)N(Cc1ccoc1)C1CCCCC1)N1CCCC1 | -3.863
CCc1ncc(CN(C)C(=O)Nc2cccnc2N2CCCC2)s1 | 10.11
Cc1cnc(CCNC(Cc2ccncc2)C(F)(F)F)s1 (stereo not given) | 4.089
Cc1ccc(N2CCCN(C(=O)CCC3CCCO3)CC2)nn1 (stereo not given) | 87.48
Cn1ccc(CN2CCC(CN3CCOCC3)CC2)cc1=O | 93.59
Cc1ccc(S(=O)(=O)Cc2nsc(N(C)C)n2)c(C)c1 | -1.61
Cc1nc(CCCNC(=O)c2c(F)cccc2Br)n[nH]1 | 89.06
COCC(=O)N1CCCn2c(CN3CCOCC3)nnc2C1.O=C(O)C(F)(F)F | 114.9
CCOc1cccnc1C(=O)N1CCCN(c2nc(C)cs2)CC1 | 4.223
Cc1cc(C)c(CNC(=O)NCCNc2ccccn2)c(=O)[nH]1 | 9.095
Cc1cccc(N2CCC(NC(C)c3cccs3)CC2)n1 (stereo not given) | -26.34
O=C(NCCS(=O)(=O)N1CCc2ccccc21)c1c(O)cc(F)cc1F | 11.09
CN(Cc1cccc(OCCO)c1)Cc1cccc2ncccc12 | 95.97
CN(CCc1ccccc1)c1cnn(Cc2ccccn2)c(=O)c1 | 5.151
CCOc1cccc(CNC(C)c2ccc(-n3ccnc3)cc2)c1O (stereo not given) | -2.856
Cc1nc(CN2C[C@@H]3CN(C(=O)[C@H]4CCCO4)C[C@@H]3C2=O)cs1.O=C(O)C(F)(F)F | -7.059
Cc1cncc(C(=O)N2C[C@@H](C(=O)O)[C@H](C(C)C)C2)c1 | 102.6

SMILES | Percent Effect [%]
Cc1ccc(CCC(=O)N2CCCC(n3cncn3)C2)c(C)c1 (stereo not given) | -8.257
CC(C)C(=O)N1CCN(Cc2cc(-c3ccncc3)nn2C)CC1 | -9.87
CCN(CC)C(=O)C1CCCN(c2ncnc3oc(C)nc23)C1 (stereo not given) | 73.24
CCc1nnc(CN2CCC(C3CCCCCN3C(=O)C3CC3)CC2)o1 (stereo not given) | 5.041
CCOc1ccnc(N2CCN(C(=O)CCc3cnn(C)c3)CC2)n1 | -13.21
Cc1nc(N2CCOCC2)nc2c1CN(C(=O)C(C)C)CC2 | 99.02
CC(NC1CCN(C(=O)C2CCCCC2)CC1)c1nccs1 (stereo not given) | -8.519
Cc1ccc(F)c(C(=O)N2C[C@@H](C(=O)O)[C@H](c3ccncc3)C2)c1Cl | -4.386
Cc1cc(C2CCCN2C(=O)NCc2cccnc2)on1 (stereo not given) | -8.527
CN1CCCN(C(=O)c2cnc(C(C)(C)C)nc2O)CC1 | -12.59
CN1CCN(C(=O)CCn2nnc3ccccc32)CC(C(N)=O)C1 (stereo not given) | 138.2
Cc1nc(CN2CCCC(N(C)Cc3c(C)noc3C)C2)no1 (stereo not given) | 5.065
N#Cc1cc(NC(=O)c2ccncc2)ccc1N1CCC(O)CC1 | -6.115
COC(=O)[C@@H](NC(=O)Nc1ccc(C(C)=O)cc1)C(C)C | 115.5
CCCNC(=O)CC1OCCc2ccsc21 (stereo not given) | -18.02
Cc1csc2c(=O)n(CCN3CCNCC3)cnc12 | -1.772
CCCc1noc(CCC(=O)N2CCCC(n3ccnc3C)C2)n1 (stereo not given) | 4.516
Cc1nn(CC(=O)Nc2ccc(F)cc2)c(N)c1C#N | -10.06
CCn1nnc2cc(C(=O)N3CCCC3Cn3cc(C)cn3)ccc21 (stereo not given) | -10.21
CCn1cc(-c2nccnc2C2CCCN(C(C)=O)C2)cn1 (stereo not given) | 156.7
Cc1ccc(C(CNCc2cnn(C(C)C)c2)N2CCOCC2)s1 (stereo not given) | 14.4
Cc1nc(CN2CCC(CNC(=O)Nc3ccccc3)CC2)oc1C | -9.889
CC(C)N(C)Cc1cc(=O)n2c(n1)CN(C(=O)c1cnccn1)CCC2 | 114.9
Cc1ccc2nc(CN(Cc3ccc(C)o3)C(C)C)cc(=O)n2c1 | -6.244
O=C(NCCNc1ncccn1)C1CCN(C(=O)N2CCCC2)CC1 | 88.68

SMILES | Percent Effect [%]
CCc1n[nH]c(C2CN(CCc3ccncc3)CCO2)n1 (stereo not given) | 1.737
Cc1nc(C2CCCN(C(=O)c3ccoc3)C2)no1 (stereo not given) | 101.5
CSc1nc2ncc3c(=O)n(C)ccc3n2n1 | 108.2
Cn1cnc2c(-c3cccnc3)nc(C3CCN(S(C)(=O)=O)CC3)cc21 | -22.74
Cn1ccnc1CN1C[C@@H](CN2CCC(CO)CC2)[C@@H](CO)C1 | -24.97
Cc1ccc(S(=O)(=O)Nc2ccc(-n3nnn(C)c3=O)cc2)cc1 | 8.508
CSc1ccc(NC(=O)NCC(O)C2CC2)cc1F (stereo not given) | -6.513
O=C1CCOC[C@]2(CN(Cc3ccccc3)C[C@H]2c2cccc(F)c2)N1 | 100.5
COCCN(C)c1ccc(NCc2ccsc2)nc1 | -10.25
Cc1nn(C)c(C)c1C1CCCN1c1ncnc2c1CCC2 (stereo not given) | 10.31
CC(C)N1CCN(C(=O)C(C)n2cncn2)CC1 (stereo not given) | 90.2
CCC(Sc1ncc(CO)n1C)c1ccccc1 (stereo not given) | 5.427
Cc1cc(-c2cnc(N(C)C)nc2C2CCCCN2C(=O)C2CC2)on1 (stereo not given) | 124.3
CSCC(C)(O)CNC(=O)Nc1ccc(C)cc1Br (stereo not given) | 7.748
c1ccc2nc(N3CCCC3c3nnc4n3CCCCC4)cnc2c1 (stereo not given) | 231.1
Cc1cc(C)n(CC2CCCN2CC(=O)Nc2nncs2)n1 (stereo not given) | -0.6534
COc1cccc(OC)c1-c1ccnc2cc(CC(=O)NC3CC3)nn12 | 130.6
CC(C)N1CCC(Cc2cc(-c3cccc(C(=O)O)c3)ncn2)CC1 | 121.9
COc1ncccc1NC(=O)NC1CCOc2ccccc21 (stereo not given) | 7.033
CCC(CO)N(Cc1ccsc1)Cc1ccc(-c2ccn[nH]2)s1 (stereo not given) | -9.048
CC(=O)N1CC(=O)N(c2cnn(C)c2)CC12CCN(CC1CC1)C2.O=C(O)C(F)(F)F (stereo not given) | -1.209
Cn1cc(-c2nnc3sc(C4CCC4)nn23)cn1 | 131.8
CC(=O)N(C)c1nc(CN2CCOC(Cn3cc(C)cn3)C2)cs1 (stereo not given) | -3.323
O=S(=O)(c1cccnc1)N1CCN(CC(O)c2cccs2)CC1 (stereo not given) | -0.3613
COc1cccc2c(=O)n(CCN3CCNCC3)cnc12 | 4.244
